Bioassay records (PubChem BioAssay)
IL-1B inflam inh = inhibitors of inflammasome signaling (IL-1 beta secretion); activity change, % at 57.5 µM; THP-1 LPS/ATP IL-1B secretion, AlphaLISA, 16 h; stronger effect = lower value; 360,000 tested, 4.7% active; in the data active = activity change below about -50%; inconclusive = mostly about -30% to -49%
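THP-1 cells pretreated 1 hr with compounds (up to 57.5 uM final), then stimulated with LPS (250 ng/mL final) plus ATP (1.25 mM final); secreted IL-1B measured by AlphaLISA after 16 hr, decreased signal indicating inhibition.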
HT1080 IDH1KD tx = toxicity to HT-1080 IDH1 knockdown cells (counter line) | 360,000 tested, 2% active | Potency, µM (series often up to 46.1 µM), without a hit: at the highest dose activity, negative = toxicity, most hits filed as cytotoxic | HT-1080 IDH1 knockdown viability, ATP luminescence, 48 h;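 note: potency is the fitted concentration of half-maximal effect; 0% = DMSO wells and -100% = cell-free medium wells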
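Using the IDH1-knockdown HT-1080 line run in the same batch and compound series as the NT line, viability after 48 h at 37 °C was determined by CellTiter-Glo luminescence and expressed as % activity.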
DT40 TDP1 no CPT = qHTS for Inhibitors of human tyrosyl-DNA phosphodiesterase 1 (TDP1): qHTS in cells in absence of CPT. DT40 Tdp1-/- hTDP1 cells, no CPT, ATP luminescence, 48 h. AID 686978, 2013. 420,000 tested, 15% active. Potency, µM (doses to about 46.2 µM), for the others: at the top dose activity change, negative = growth inhibition, hits mostly inhibitors; note: potency is the fitted concentration of half-maximal effect; nearly all actives have a fitted effect of over 55% in size
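Chicken DT40 Tdp1-/- cells stably complemented with human TDP1 were seeded at 400 cells/well with DMSO in place of 20 nM camptothecin. After compound pinning, cells grew at least 48 hr at 37 °C; viability read by CellTiter-Glo luminescence.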
HT1080NT lethal = kills 2HG-producing HT-1080-NT fibrosarcoma cells; HT-1080-NT fibrosarcoma viability, CellTiter-Glo ATP luminescence, 48 h; Potency, µM (titrated, usually from 46.1 µM), for the others: at the highest dose activity, negative = less viability, most hits filed as cytotoxic; 360,000 tested, 1.6% active;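 note: NT is the 2HG producing partner of a matched IDH1 knockdown line; potency is the fitted concentration of half-maximal effect; 0% = DMSO-treated cells and -100% = media-only wells without cells; nearly all actives have a fitted effect of over 55% in size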
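Viability of the 2HG-overproducing fibrosarcoma line after 48 hours of compound exposure at 37 degrees C was determined by luminescence with CellTiter-Glo, and concentration-effect curves were then fitted and categorized.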
DT40 TDP1 CPT = DT40-hTDP1 cell growth loss with CPT. chicken DT40 Tdp1-/-;hTDP1 cells + 20 nM CPT, ATP luminescence, 48 h. Potency, µM (series often up to 46.2 µM), for inactives: at the top dose activity change, negative = growth inhibition, hits mostly inhibitors. 420,000 tested, 12% active. AID 686979; note: potency is the fitted concentration of half-maximal effect; nearly all actives have a fitted effect of over 55% in size
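Chicken DT40 Tdp1-/- cells stably complemented with human TDP1 were seeded at 400 cells/well in medium containing 20 nM camptothecin, exposed to pin-transferred compounds, and grown at 37 °C for at least 48 hr. Viability was read as ATP luminescence.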
12-LOX inh = ALOX12 (human) lipoxygenase inhibition; 580,000 tested, 1.1% active; AID 1671190; purified 12hLO, xylenol orange hydroperoxide absorbance; P18054; Potency, µM (top dose mostly 108 µM), inactives show at the highest dose activity change, negative = inhibition, hits mostly inhibitors; note: potency is the fitted concentration of half-maximal effect
Target sequence (P18054 whole entry, looked up): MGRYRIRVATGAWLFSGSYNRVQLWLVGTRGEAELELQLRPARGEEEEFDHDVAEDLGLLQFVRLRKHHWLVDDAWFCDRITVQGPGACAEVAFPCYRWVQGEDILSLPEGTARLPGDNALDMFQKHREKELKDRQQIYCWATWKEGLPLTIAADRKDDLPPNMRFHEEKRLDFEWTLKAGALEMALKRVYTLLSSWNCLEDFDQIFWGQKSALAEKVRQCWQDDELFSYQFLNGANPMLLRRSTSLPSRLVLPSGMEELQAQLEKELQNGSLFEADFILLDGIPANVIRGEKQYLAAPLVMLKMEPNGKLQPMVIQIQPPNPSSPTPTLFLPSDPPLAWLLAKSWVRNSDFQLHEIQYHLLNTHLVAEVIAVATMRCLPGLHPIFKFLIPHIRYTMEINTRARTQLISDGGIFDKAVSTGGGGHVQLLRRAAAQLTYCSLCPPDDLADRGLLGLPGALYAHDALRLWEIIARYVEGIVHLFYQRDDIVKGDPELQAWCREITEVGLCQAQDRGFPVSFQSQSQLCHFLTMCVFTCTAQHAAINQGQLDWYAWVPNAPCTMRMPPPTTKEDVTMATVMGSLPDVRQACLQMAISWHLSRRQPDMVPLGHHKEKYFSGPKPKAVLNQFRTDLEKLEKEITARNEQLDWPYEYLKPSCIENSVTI
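Purified human 12hLO at 150 nM in 25 mM Hepes, 0.01% Triton X-100, pH 7.0, preincubated 15 min at room temperature with compound. Reaction started with 40 uM arachidonic acid, 30 min at room temperature. Hydroperoxide measured by Fe-xylenol orange, 573/405 nm absorbance ratio.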
The depositor's hits bear a star; [ ] = dose if it differs, or a comment. Shown is part of a subset that was picked to be rich in hits. Unless noted, calls come from the whole dose curve; as a rule, active = well fitted curve in the direction sought with a large enough effect; inconclusive = small, poorly fitted or top-dose-only effect, or another doubt; inactive = no such curve, though single readings can be large; an effect the other way counts as inactive or inconclusive. Unless noted, % is set by controls: 0 for no effect and ±100 for the full control effect.

`CC(C)C1C(=O)N(Cc2cn(CCC3OCCO3)nn2)CCS(=O)(=O)N1Cc1ccc(-c2cccc(N(C)C)c2)cc1` (configuration not stated) gave IL-1B inflam inh -4.1, HT1080 IDH1KD tx -12.3%, DT40 TDP1 no CPT inconclusive, HT1080NT lethal -0.8%, DT40 TDP1 CPT -19.9% and 12-LOX inh 1.2%.
Screening CCOc1ccc(NC(=O)C(=O)NCc2ccco2)cc1 returned DT40 TDP1 no CPT -1.6%, DT40 TDP1 CPT 1.4% and 12-LOX inh -13.0%.
Screening COc1cc(NC(=O)CN(C)S(=O)(=O)c2ccc3c(c2)CCCC(=O)N3)cc(OC)c1OC returned 12-LOX inh -4.4%.
Screening COC(C(=O)Nc1ccc(S(=O)(=O)Nc2ccc(F)cc2)cc1)c1ccccc1 (configuration not stated) returned IL-1B inflam inh -100.7*, HT1080 IDH1KD tx inconclusive, DT40 TDP1 no CPT inconclusive, HT1080NT lethal inconclusive, DT40 TDP1 CPT inconclusive and 12-LOX inh -26.8%.
`COc1cc2c(cc1OC)C(c1ccc(-c3cc(Cl)ccc3Cl)o1)=NCC2` gave IL-1B inflam inh -93.5*, HT1080 IDH1KD tx -6.6%, DT40 TDP1 no CPT 1.64µM*, HT1080NT lethal -6.7% and DT40 TDP1 CPT 2.59µM*.
Screening CN(C(=O)c1sc2nc(N3CCOCC3)c3c(c2c1N)CCCC3)c1ccccc1 returned IL-1B inflam inh -1.1, HT1080 IDH1KD tx -24.2%, DT40 TDP1 no CPT 23.1µM*, HT1080NT lethal -11.1%, DT40 TDP1 CPT inconclusive and 12-LOX inh inconclusive.
`Cc1nc(C)c(C(=O)NC2CCc3nn(CC4CC4)c(=O)n3CC2)s1` (configuration not stated) gave 12-LOX inh 35.1%.
COC(=O)c1ccccc1NC(=O)Cn1cnc2ccc(S(=O)(=O)N3CCC(C)CC3)cc2c1=O was read as IL-1B inflam inh 9.4, HT1080 IDH1KD tx -13.5%, DT40 TDP1 no CPT -3.3%, HT1080NT lethal 4.5%, DT40 TDP1 CPT 5.2% and 12-LOX inh 0.0%.
`C[C@@H]1ON(C)[C@H]2C[C@H]3c4[nH]c5c(-c6ccc7c(c6)OCO7)cccc5c4CCN3C[C@@H]12` gave 12-LOX inh -22.9%.
`CC1=NN(C(=O)c2ccc(C)o2)C(O)(c2ccccc2)C1` (configuration not stated) gave IL-1B inflam inh 9.6, HT1080 IDH1KD tx 2.2%, DT40 TDP1 no CPT 4.61µM*, HT1080NT lethal 4.1%, DT40 TDP1 CPT 4.61µM* and 12-LOX inh 13.4%.
`CCOC(=O)c1cnc(Nc2cc(F)ccc2F)c2ccccc12` gave 12-LOX inh 0.0%.
For COc1ccc(Nc2nnc(Cc3ccncc3)c3ccccc23)c(OC)c1 the results were IL-1B inflam inh -57.0*, HT1080 IDH1KD tx 2.5%, DT40 TDP1 no CPT -28.3%, HT1080NT lethal -0.6%, DT40 TDP1 CPT -25.2% and 12-LOX inh 9.5%.
Cc1ccc(NC(=O)c2cc(C(C)(C)C)nn2Cc2ccccc2)cc1 was read as IL-1B inflam inh -80.6*, HT1080 IDH1KD tx inconclusive, DT40 TDP1 no CPT 29.1µM*, HT1080NT lethal inconclusive, DT40 TDP1 CPT inconclusive and 12-LOX inh 11.4%.
`CC1(C(=O)NS(=O)(=O)c2ccc(F)cc2F)CCN1C(=O)Cc1ccc(-c2ccccc2)cc1` (configuration not stated) gave IL-1B inflam inh 1.1, HT1080 IDH1KD tx 4.2%, DT40 TDP1 no CPT -13.5%, HT1080NT lethal 6.0%, DT40 TDP1 CPT -4.7% and 12-LOX inh inconclusive.
For CC(=O)Nc1ccc(S(=O)(=O)Oc2ccccc2N2C(=O)C3C4CCC(C4)C3C2=O)cc1 (configuration not stated) the results were IL-1B inflam inh 0.0, HT1080 IDH1KD tx -11.0%, DT40 TDP1 no CPT -9.8%, HT1080NT lethal -3.1%, DT40 TDP1 CPT 7.9% and 12-LOX inh -55.8%.
`O=C(Nc1nc2n(n1)C(c1ccc(F)cc1)C=C(c1ccccc1)N2)c1ccco1` (configuration not stated) gave DT40 TDP1 no CPT 23.1µM*, DT40 TDP1 CPT 16.4µM* and 12-LOX inh -13.6%.
`CCc1ccc(CN(Cc2ccco2)C(=O)c2ccc(OC)cc2)cc1` gave DT40 TDP1 no CPT 23.1µM*, DT40 TDP1 CPT inconclusive and 12-LOX inh -0.1%.
